An excerpt weighted towards active compounds, which were near 4.3% of everything screened.
BoNT-A LC inh2: blocks Botulinum neurotoxin A light chain protease; multiplex microsphere protease substrate cleavage, flow cytometry; inhibition, % at 10 µM; 0.17% of 360,000 active; further: plate controls were buffer without enzyme for full effect and enzyme alone for no effect
Autofluor counter: counter-screen for toxin protease inhibitors: compound fluorescence | AID 624483 | compound autofluorescence counterscreen, microsphere flow cytometry; stronger effect = higher value | fluorescence intensity (test concentration not listed) | 3.1% of 360,000 active; in the data active means fluorescence intensity above about 16000; inconclusive means no clear call, values can overlap the other calls
MazF activator: activators of E. coli MazEF toxin-antitoxin RNase | P0AE70 | FAM/BHQ RNA-DNA oligo cleavage fluorescence, 5 h | activation, % at 20 µM | 0.32% of 350,000 active; in the data active means activation above about 50%
BoNT-F LC inh: inhibitors of Botulinum neurotoxin F light chain protease; Multiplex microsphere protease cleavage assay, flow cytometry; inhibition, % at 10 µM; 0.22% of 360,000 active; AID 588497; in the data active means inhibition above about 35%, passing the limit was not always enough; inconclusive means no clear call, values can overlap the other calls; further: plate controls were buffer without enzyme for full effect and enzyme alone for no effect
Anthrax LF prot: blocks Bacillus anthracis lethal factor protease. P15917. 0.12% of 360,000 active. multiplex microsphere protease cleavage assay, LF. inhibition, % at 10 µM; further: plate controls were buffer without enzyme for full effect and enzyme alone for no effect
Target sequence (P15917 whole entry, looked up): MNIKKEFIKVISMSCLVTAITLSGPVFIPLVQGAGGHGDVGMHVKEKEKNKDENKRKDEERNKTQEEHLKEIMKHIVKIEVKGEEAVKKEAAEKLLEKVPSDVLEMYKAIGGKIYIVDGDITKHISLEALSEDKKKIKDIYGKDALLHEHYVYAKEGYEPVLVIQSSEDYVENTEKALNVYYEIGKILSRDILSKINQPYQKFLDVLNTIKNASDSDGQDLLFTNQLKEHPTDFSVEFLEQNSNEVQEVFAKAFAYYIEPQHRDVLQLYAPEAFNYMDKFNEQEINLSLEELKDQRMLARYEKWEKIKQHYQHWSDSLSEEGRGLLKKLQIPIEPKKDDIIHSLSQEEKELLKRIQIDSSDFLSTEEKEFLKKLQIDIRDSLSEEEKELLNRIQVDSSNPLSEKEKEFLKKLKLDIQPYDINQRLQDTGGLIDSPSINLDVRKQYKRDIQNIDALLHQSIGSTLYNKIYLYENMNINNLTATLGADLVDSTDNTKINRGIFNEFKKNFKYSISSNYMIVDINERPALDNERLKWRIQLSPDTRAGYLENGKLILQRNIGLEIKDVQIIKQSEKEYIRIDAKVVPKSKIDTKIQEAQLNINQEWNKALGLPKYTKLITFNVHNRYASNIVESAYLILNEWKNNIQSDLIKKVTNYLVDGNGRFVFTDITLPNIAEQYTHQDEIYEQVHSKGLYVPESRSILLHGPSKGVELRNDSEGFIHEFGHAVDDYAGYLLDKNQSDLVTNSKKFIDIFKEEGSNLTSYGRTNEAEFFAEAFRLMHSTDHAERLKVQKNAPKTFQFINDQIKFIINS
PfHsp40 rescue: compounds rescuing yeast from Plasmodium falciparum HSP40 toxicity | growth rescue, % at 12.5 µM | S. cerevisiae expressing PfHsp40, growth rescue, ATP luminescence | 0.68% of 340,000 active | AID 504582; in the data active means growth rescue above about 28%, passing the limit was not always enough; inconclusive means no clear call, values can overlap the other calls;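 further: yeast W303a lacking pdr1 and pdr3 grown in galactose medium; growth measured after three days at 30 °C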
* hit, by the source's call; ? = inconclusive; · = no result given. Unless noted, no stated cut-off is given here; in the data, active means inhibition above about 30%; inconclusive means no clear call, values can overlap the other calls; inactive means below that.

SMILES	BoNT-A LC inh2	Autofluor counter	MazF activator	BoNT-F LC inh	Anthrax LF prot	PfHsp40 rescue
O=c1c2c([nH]c3ccccc13)CCCCCC2	?	22192*	3	-3	-6	0
CCc1ccc(NC(=O)CC2C(=O)Nc3c2c(=O)n(C)c(=O)n3C)cc1 (stereo unspecified)	3	22007*	-12	7	1	-1
N#Cc1cc(Oc2ccc3ccccc3c2)c(-n2nnc3ccccc32)cc1C#N	0	20725*	-33	-3	-1	-1
Cc1cc(=O)oc2cc(OCC(=O)Nc3nnc(CC(C)C)s3)ccc12	0	4905	0	35*	4	0
CN(C)Cc1cn(CCC(=O)O)c2ccccc12	-1	24504*	1	-6	1	-1
COCC(=O)NCc1ccc2c(c1)OCO2	2	22350*	16	4	1	0
CCN(CC)S(=O)(=O)c1cccc(NC(=O)Nc2cccc(C(F)(F)F)c2)c1	-6	21515*	6	-11	-4	1
CCOC(=O)Cc1csc(NC(=O)CSc2nnc(-c3ccncc3)o2)n1	-1	4305	-2	-9	-3	3
Cc1ccc(S(=O)(=O)N2CCCCC2C)cc1[N+](=O)[O-] (stereo unspecified)	2	3249	9	17	-1	0
O=C(O)c1oc2ccccc2c1CSc1ccc(Cl)cc1	2	3115	-6	10	-10	13
CCN1C(=O)CSc2ccc(C(=O)NC3CCCCC3)cc21	0	20222*	0	-1	-2	1
CC1Oc2ccccc2N(Cc2ccccc2Cl)C1=O (stereo unspecified)	-1	23481*	-2	-2	-2	-1
C=CCOC(Cn1ccnc1)c1ccc(Cl)cc1Cl (stereo unspecified)	1	6112	-3	0	6	326*
COC(=O)c1cccc(F)c1C(=O)c1cccc2ccccc12	0	3797	0	-8	-3	0
CCOC(=O)C1=C(Cc2ccc(OC)cc2)C(=O)c2ccccc2C1=O	?	15161	217*	-10	-11	6
O=C(O)CCSc1nc2ccccc2s1	2	22416*	4	1	-4	-1
CCn1c(CNC(=O)c2ccco2)nnc1SCC(=O)Nc1cc(C)c(C)cc1Br	?	22252*	3	0	1	1
CCOc1ccc(C(=O)OCC(=O)Nc2nc(OC)cc(OC)n2)cc1OCC	?	23423*	5	-2	-2	0
O=[N+]([O-])c1cc(/C=N/OCc2c(Cl)cccc2Cl)ccc1N1CCOCC1	1	22744*	2	-3	-6	-1
CC(C)c1ncc(S(=O)(=O)c2ccc(C(F)(F)F)cn2)c(N)n1	0	5987	1	9	8	1
Cc1cccc(/C(N)=N/OC(=O)Cc2cccc3ccccc23)c1	0	1987	2	-10	3	-1
CSc1ccccc1NC(=O)COC(=O)c1cnc(C)cn1	3	6162	6	10	-2	0
O=C(O)c1cc(-c2ccc(N3CCOCC3)cc2)nn1-c1ccc(F)cc1F	0	2063	2	-1	-3	40*
C=CCNc1cccc(Br)c1	-1	4628	9	-9	2	0
O=C(CSc1nnc2scc(-c3ccccc3)n12)c1ccc2c(c1)OCCO2	1	5635	55*	6	-2	-1
SMILES	BoNT-A LC inh2	Autofluor counter	MazF activator	BoNT-F LC inh	Anthrax LF prot	PfHsp40 rescue
CCC(=O)c1ccc(OC(=O)N2CCOCC2)cc1	-3	4006	8	?	5	0
Cc1ccc(C(=O)Oc2coc(CSc3nnc(NC(=O)C4CC4)s3)cc2=O)cc1C	34*	1984	4	-7	0	-1
O=C(O)c1cccc2c1-c1ccc([N+](=O)[O-])cc1C2=O	0	3925	8	-3	-6	-2
O=C(Oc1ccc(N(Cc2cccs2)C2=NS(=O)(=O)c3ccccc32)cc1)c1ccc(Cl)cc1	0	4172	-9	-15	0	0
COC(=O)Cn1c2ccc(C)cc2c2nc3ccccc3nc21	5	3348	17	13	6	0
O=C(NCC1CCCO1)c1nc2c(nnn2Cc2ccc(F)cc2)c(=O)[nH]1 (stereo unspecified)	1	10302	5	13	-2	-1
COc1ccccc1CN(C)C(=O)COC(=O)c1c(C)noc1C	0	3239	5	2	-7	1
O=C(O)Cc1ccc(N=Cc2c(O)ccc3ccccc23)cc1	0	2657	-21	3	-2	3
Cc1cc(C=C(C#N)C#N)ccc1N1CCCC1	50*	3451	-409	14	21	-1
CC(=O)Nc1cccc(-c2cc(N3CCN(CCO)CC3)n3nccc3n2)c1	0	3772	·	-3	-2	·
S=c1[nH]ccn1-c1c(Cl)cccc1Cl	2	4125	3	?	-16	0
O=C(CCN1C(=O)c2ccccc2C1=O)Nc1ccc(S(=O)(=O)N2CCOCC2)cc1	-6	22292*	0	-6	-2	2
N#CCCN(CCC#N)C(=O)c1ccc2c(c1)OCO2	3	20717*	-5	4	-4	-1
CC1(C)Cc2c(cnn2-c2ccccc2)C(NC(=O)c2ccc[n+]([O-])c2)C1 (stereo unspecified)	0	5672	-6	3	0	0
CCOC(=O)N1CCN(Cc2nc3c(c(=O)[nH]c(=O)n3C)n2Cc2cc(C)ccc2C)CC1	?	20382*	0	2	2	0
Cc1cccc(CSc2nnc(NC(=O)c3ccco3)s2)c1	-4	24019*	6	-7	-3	3
O=S(=O)(c1cc(Cl)ccc1Cl)N1CCNCC1	-5	20984*	0	-11	-2	1
Cc1ccc(C2/C(=C(/O)c3ccccc3)C(=O)C(=O)N2CCN2CCOCC2)o1 (stereo unspecified)	1	20379*	0	1	-2	-1
O=C(Nc1ccc2c(c1)OCO2)C1CCN(S(=O)(=O)c2cccs2)CC1	0	7839	-5	-15	-6	0
Cc1ccc(-c2ccc(S(=O)(=O)N3CCCC3)cc2)cc1	0	4074	6	3	-2	0

From PubChem BioAssay
